Of roughly 8,800 targets only a part is listed; those with a hit were picked by preference. About 0.5% of all pairs of compound and target were hits. A number with no mark means an inactive call.

Experiment in all cases: log2 fold change, soluble protein after heating vs DMSO (PISA); higher = thermal stabilisation; K562 lysate, 10 uM; active = over 0.2 and 3.5 SD of the protein, either way, in both replicates (recomputed)
Compound in one assay: C=CC(=O)N1CCC[C@@H](n2nc(-c3ccc(Oc4ccccc4)cc3)c3c(N)ncnc32)C1 [ibrutinib]
A digest of the protocol:
(§1)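 K562 pellets were dounce-homogenised in PBS pH 7.4 with 1 mM MgCl2, and the crude extract at 1 mg/mL protein was treated with 10 μM compound for 30 min. Aliquots were heated for 3 min across 48°C-58°C, pooled, and brought to 0.5% NP-40 at 4°C; soluble protein was the supernatant after 21,000xg for 90 min. Soluble protein was quantified by TMTpro 16plex LC-MS/MS with channel sums equalised, and reported as log2 fold change in thermal stability against DMSO controls, with values from duplicates.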

Compound in assay [1]: CC(=O)c1cnc2ccc(-c3cc(Cl)c(O)c(Cl)c3)nc2c1N[C@H]1CC[C@H](CN(C)C)CC1
A digest of the protocol:
as §1

Compound in the next assay: CC(C)(C)Cn1c(N)nc2ccc(-c3[nH]c(C(C)(C)C)nc3-c3ccc(F)cc3)nc21 [ralimetinib]
In short, it runs like this: as §1

Compound in assay [2]: CC(C)(O)CC(=O)NCCn1ccc2ncnc(Nc3ccc(Oc4cccc(C(F)(F)F)c4)c(Cl)c3)c21
A digest of the protocol:
as §1

Compound in assay [3]: CC(C)C1=C2N=C(C=C(N2N=C1)NCC3=CC=CC=C3)NCCCCCCN
A digest of the protocol: as §1

Compound in assay [4]: CC1=C(C(CC(=O)N1)C2=CC=C(C=C2)C(F)(F)F)C(=O)NC3=C(C=C4C(=C3)C=NN4)F
A digest of the protocol: as §1

Compound in assay [5]: CC1=C(C2=C(C=C1)C(=O)C3=CC=CC=C3N2CCCN)C
A digest of the protocol:
as §1

Compound in assay [6]: CC1=C(C=C(C=C1)NC(=O)C2=CC(=CC=C2)C(C)(C)C#N)NC3=CC4=C(C=C3)N=CN(C4=O)C
A digest of the protocol:
as §1

Compound in assay [7]: CC1=C(C=C(C=C1)NC(=O)C2=CC(=CC=C2)N(C)C)NC(=O)C3=CC=C(C=C3)O
In short, it runs like this:
as §1

Compound in assay [8]: CC1=CC=C(C=C1)SC2=C3C=C(SC3=CN=C2)C(=O)N
In short, it runs like this:
as §1

Compound in a further assay: CCCS(=O)(=O)Nc1ccc(F)c(C(=O)c2c[nH]c3ncc(-c4ccc(Cl)cc4)cc23)c1F [vemurafenib]
In short, it runs like this: as §1

Compound in assay [9]: CCCS(=O)(=O)Nc1ccc(F)c(C(=O)c2c[nH]c3ncc(Cl)cc23)c1F
In short, it runs like this:
as §1

Compound in another assay: CCN(CCCOc1ccc2c(Nc3cc(CC(=O)Nc4cccc(F)c4)[nH]n3)ncnc2c1)CCOP(=O)(O)O [barasertib]
In short, it runs like this: as §1

Compound in assay [10]: CC[C@@H]1C(=O)N(C)c2cnc(Nc3ccc(C(=O)NC4CCN(C)CC4)cc3OC)nc2N1C1CCCC1
In short, it runs like this: as §1

Compound in the next assay: CC[C@@H]1C(=O)N(C)c2cnc(Nc3ccc(C(=O)N[C@H]4CC[C@H](N5CCN(CC6CC6)CC5)CC4)cc3OC)nc2N1C(C)C [volasertib]
In short, it runs like this:
as §1

Compound in assay [11]: CCn1c(C(=O)N(C2CC2)C2CC2)cc2c3c(ncn3C)c(Nc3cc(C)n(C)n3)nc21
A digest of the protocol: as §1

Compound in assay [12]: CCn1cc(-c2ccnc3[nH]c(-c4cccc(CN(C)C)c4)cc23)c(-c2ccc(NC(=O)N(C)C)cc2)n1
A digest of the protocol:
as §1

Compound in assay [13]: CN1CCC(CNc2ccc3ncc(-c4cccc(OC(F)(F)F)c4)n3n2)CC1
A digest of the protocol:
as §1

Compound in the next assay: CN1CCN(CCOc2cc(OC3CCOCC3)c3c(Nc4c(Cl)ccc5c4OCO5)ncnc3c2)CC1 [saracatinib]
A digest of the protocol:
as §1

Compound in a further assay: CN1CCN(c2nc(C3=C(c4c[nH]c5ccccc45)C(=O)NC3=O)c3ccccc3n2)CC1 [sotrastaurin]
In short, it runs like this:
as §1

Sequence of UniProt O95347 (O95347 whole entry, looked up): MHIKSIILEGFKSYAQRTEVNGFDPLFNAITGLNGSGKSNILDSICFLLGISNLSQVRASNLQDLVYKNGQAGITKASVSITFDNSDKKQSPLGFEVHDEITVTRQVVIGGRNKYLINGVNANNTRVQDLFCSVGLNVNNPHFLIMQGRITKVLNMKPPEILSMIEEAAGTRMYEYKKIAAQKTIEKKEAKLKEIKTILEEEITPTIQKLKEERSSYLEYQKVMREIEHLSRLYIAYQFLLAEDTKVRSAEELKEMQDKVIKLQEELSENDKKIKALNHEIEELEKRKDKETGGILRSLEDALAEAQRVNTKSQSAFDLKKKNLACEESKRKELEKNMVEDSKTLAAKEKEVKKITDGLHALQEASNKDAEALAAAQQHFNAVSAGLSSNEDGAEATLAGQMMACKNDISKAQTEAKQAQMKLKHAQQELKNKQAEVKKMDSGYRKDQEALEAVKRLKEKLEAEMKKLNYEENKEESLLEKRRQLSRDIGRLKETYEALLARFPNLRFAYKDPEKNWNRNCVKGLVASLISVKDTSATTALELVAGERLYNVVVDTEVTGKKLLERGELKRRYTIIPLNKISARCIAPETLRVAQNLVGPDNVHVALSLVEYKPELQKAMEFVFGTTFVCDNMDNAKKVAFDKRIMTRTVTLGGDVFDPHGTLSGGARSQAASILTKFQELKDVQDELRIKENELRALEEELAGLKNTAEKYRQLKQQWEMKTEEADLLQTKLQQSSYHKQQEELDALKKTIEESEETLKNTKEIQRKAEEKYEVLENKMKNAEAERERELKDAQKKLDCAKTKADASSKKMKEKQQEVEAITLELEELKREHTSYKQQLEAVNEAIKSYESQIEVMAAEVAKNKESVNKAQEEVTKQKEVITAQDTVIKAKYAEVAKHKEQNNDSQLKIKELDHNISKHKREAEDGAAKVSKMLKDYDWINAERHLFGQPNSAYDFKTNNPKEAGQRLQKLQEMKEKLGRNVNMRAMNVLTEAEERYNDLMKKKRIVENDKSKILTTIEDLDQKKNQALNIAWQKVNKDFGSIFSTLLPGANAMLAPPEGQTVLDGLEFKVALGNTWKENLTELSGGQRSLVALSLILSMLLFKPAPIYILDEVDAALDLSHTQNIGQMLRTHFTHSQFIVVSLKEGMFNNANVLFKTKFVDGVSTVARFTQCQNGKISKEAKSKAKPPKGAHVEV
Sequence of UniProt Q96DI7 (Q96DI7 whole entry, looked up): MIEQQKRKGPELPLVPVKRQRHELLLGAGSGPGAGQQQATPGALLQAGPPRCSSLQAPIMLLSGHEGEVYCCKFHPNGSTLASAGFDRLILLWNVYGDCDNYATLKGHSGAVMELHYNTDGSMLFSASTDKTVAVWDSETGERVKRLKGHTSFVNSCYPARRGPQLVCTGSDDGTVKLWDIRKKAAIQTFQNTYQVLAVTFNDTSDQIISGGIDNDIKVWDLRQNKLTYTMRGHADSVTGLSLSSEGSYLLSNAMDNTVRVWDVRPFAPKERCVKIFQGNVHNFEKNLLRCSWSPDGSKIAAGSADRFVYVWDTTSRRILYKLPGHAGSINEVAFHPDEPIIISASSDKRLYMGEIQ
Sequence of UniProt Q9H2H9 (Q9H2H9 whole entry, looked up): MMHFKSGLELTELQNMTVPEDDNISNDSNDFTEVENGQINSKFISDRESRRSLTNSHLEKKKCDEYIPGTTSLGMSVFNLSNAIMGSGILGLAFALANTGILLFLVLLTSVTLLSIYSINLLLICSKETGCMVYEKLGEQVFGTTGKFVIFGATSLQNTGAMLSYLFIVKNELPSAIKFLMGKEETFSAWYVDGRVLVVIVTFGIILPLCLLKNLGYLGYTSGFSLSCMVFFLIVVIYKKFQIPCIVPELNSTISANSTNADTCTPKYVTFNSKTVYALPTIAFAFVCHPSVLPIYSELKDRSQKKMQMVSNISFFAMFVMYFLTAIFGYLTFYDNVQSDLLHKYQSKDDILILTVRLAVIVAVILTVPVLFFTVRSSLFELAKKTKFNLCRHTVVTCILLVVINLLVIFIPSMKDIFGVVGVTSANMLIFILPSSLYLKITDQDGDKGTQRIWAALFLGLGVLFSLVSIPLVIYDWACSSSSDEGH
Sequence of UniProt Q8WU79 (Q8WU79 whole entry, looked up): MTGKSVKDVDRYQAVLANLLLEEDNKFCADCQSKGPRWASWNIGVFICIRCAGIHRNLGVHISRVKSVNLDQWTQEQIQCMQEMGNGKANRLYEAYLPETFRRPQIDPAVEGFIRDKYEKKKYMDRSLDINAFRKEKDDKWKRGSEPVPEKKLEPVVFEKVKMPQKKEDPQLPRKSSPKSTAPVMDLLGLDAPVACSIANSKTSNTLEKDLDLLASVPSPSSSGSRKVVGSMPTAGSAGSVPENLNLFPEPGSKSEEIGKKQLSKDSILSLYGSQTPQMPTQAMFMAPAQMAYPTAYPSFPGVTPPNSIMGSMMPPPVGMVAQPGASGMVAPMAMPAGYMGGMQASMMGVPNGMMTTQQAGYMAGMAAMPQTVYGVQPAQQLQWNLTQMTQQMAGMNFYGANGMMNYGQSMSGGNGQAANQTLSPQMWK
Sequence of UniProt Q8IX90 (Q8IX90 whole entry, looked up): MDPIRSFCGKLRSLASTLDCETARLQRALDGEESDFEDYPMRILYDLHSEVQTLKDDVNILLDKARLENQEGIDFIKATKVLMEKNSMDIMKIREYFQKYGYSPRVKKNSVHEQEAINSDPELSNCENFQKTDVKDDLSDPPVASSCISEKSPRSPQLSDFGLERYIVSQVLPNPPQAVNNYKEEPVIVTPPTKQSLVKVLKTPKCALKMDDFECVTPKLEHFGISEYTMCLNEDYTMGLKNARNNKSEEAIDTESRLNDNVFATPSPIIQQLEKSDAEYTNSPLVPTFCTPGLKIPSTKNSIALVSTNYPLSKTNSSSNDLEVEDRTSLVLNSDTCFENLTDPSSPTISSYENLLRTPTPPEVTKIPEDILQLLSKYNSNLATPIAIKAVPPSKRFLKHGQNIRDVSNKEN
Sequence of UniProt P53985 (P53985 whole entry, looked up): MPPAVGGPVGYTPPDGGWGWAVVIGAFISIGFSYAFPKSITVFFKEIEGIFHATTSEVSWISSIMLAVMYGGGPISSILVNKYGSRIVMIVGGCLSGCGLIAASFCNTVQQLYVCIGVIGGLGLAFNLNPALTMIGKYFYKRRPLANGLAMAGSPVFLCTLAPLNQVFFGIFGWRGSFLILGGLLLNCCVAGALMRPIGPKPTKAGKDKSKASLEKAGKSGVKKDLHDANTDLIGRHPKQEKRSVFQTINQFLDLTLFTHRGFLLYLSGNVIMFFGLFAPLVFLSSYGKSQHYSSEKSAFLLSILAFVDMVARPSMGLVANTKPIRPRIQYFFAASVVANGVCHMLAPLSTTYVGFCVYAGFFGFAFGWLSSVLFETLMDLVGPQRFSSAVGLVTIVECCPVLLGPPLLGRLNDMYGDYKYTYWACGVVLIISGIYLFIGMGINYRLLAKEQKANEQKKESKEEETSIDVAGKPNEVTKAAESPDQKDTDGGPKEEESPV
Sequence of UniProt Q8WUM9 (Q8WUM9 whole entry, looked up): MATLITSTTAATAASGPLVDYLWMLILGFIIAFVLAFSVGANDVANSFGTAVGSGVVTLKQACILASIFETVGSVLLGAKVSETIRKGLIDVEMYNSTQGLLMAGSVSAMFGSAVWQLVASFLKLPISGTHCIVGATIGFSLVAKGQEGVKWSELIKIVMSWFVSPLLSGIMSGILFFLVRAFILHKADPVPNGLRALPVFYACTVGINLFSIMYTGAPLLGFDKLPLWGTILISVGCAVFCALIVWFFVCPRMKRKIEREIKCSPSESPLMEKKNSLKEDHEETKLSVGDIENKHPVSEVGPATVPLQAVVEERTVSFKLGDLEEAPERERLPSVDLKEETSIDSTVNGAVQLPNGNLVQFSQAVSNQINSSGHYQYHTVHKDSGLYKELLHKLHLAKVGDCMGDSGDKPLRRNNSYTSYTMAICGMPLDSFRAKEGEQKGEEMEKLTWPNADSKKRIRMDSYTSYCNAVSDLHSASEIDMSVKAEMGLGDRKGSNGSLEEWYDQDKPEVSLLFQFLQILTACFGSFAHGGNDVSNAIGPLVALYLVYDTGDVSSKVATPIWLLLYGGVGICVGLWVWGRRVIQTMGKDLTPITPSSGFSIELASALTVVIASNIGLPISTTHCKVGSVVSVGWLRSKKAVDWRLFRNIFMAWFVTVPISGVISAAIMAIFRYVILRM

Take SNRNP40 (UniProt Q96DI7): the log2 fold change in the assay with ibrutinib was -0.008; in assay [1], 0.026; with ralimetinib, -0.03; in [2], -0.047; in assay [3], -0.02; in assay [4], 0.042. Also, the log2 fold change in assay [5] is 0.332 (active); in [6] it was 0.02; in assay [7], 0.069; in assay [8], 0.029; in the assay with vemurafenib it was -0.032; in assay [9] it was 0.019. Further, the log2 fold change was -0.06 in the assay with barasertib; -0.001 in assay [10]; -0.024 in the assay with volasertib; -0.033 in assay [11]; -0.115 in [12]; 0.058 in assay [13]. Also, the log2 fold change in the assay with saracatinib is 0.01; with sotrastaurin, -0.013.

Consider SMC2 (UniProt O95347), for which the log2 fold change in the assay with ibrutinib was 0.014; in assay [1], -0.011; with ralimetinib, -0.016; in assay [2], -0.008; in assay [3] it was 0.014; in [4], -0.012. Also, the log2 fold change is 0 in assay [5]; 0 in assay [6]; 0.013 in [7]; 0.001 in [8]; 0.002 with vemurafenib; 0.007 in [9]. Moreover, the log2 fold change was -0.001 with barasertib; -0.033 in assay [10]; -0.047 with volasertib; -0.002 in [11]; 0.134 in [12]; -0.121 in [13]. The log2 fold change with saracatinib was 0.005; with sotrastaurin, 0.014.

SLC38A1 (UniProt Q9H2H9): the log2 fold change in the assay with ibrutinib was 0.001; in assay [1], -0.053; in the assay with ralimetinib, -0.021; in [2] it was -0.041; in assay [3] it was 0.037; in assay [4], -0.001. Further, the log2 fold change in assay [5] is -0.039; in assay [6], 0.027; in [7], 0.018; in assay [8], -0.01; with vemurafenib, 0.03; in assay [9], -0.007. The log2 fold change in the assay with barasertib was 0; in assay [10], 0.035; in the assay with volasertib it was 0.066; in [11], 0.008; in assay [12], -0.269 (active); in [13], 0.102. The log2 fold change in the assay with saracatinib was -0.002; in the assay with sotrastaurin it was 0.024.

On to SMAP2 (UniProt Q8WU79), for which the log2 fold change was -0.008 with ibrutinib; -0.008 in assay [1]; -0.015 in the assay with ralimetinib; -0.01 in assay [2]; 0.024 in assay [3]; 0.034 in assay [4]. Moreover, the log2 fold change in assay [5] is 0.019; in assay [6] it was -0.286 (active); in assay [7] it was -0.015; in [8] it was 0.002; in the assay with vemurafenib, -0.043; in assay [9], 0.011. The log2 fold change is 0.013 in the assay with barasertib; 0.047 in assay [10]; -0.02 with volasertib; 0.012 in assay [11]; 0.043 in [12]; -0.001 in [13]. Besides, the results for the log2 fold change in the assay with saracatinib and in the assay with sotrastaurin were 0.044 and -0.027, respectively.

Turning to SKA3 (UniProt Q8IX90), the log2 fold change is 0.001 with ibrutinib; -0.032 in [1]; -0.021 with ralimetinib; -0.038 in [2]; 0.007 in [3]; 0.027 in assay [4]. Besides, the log2 fold change in assay [5] is -0.011; in assay [6], 0.027; in [7], 0.025; in assay [8], -0.046; with vemurafenib, 0.047; in assay [9], 0.011. Besides, the log2 fold change was -0.062 with barasertib; 0.016 in assay [10]; 0.007 with volasertib; -0.018 in assay [11]; -0.027 in [12]; 0.023 in assay [13]. Also, the log2 fold change with saracatinib was 0.017; in the assay with sotrastaurin, 0.028.

Turning to SLC20A1 (UniProt Q8WUM9), the log2 fold change in the assay with ibrutinib was 0.022; in assay [1], -0.028; with ralimetinib, -0.013; in assay [2], -0.08; in [3] it was 0.05; in [4], 0.072. The log2 fold change was -0.015 in [5]; 0.027 in [6]; 0.002 in assay [7]; -0.054 in assay [8]; 0.099 with vemurafenib; -0.004 in assay [9]. Further, the log2 fold change was 0.009 with barasertib; 0.416 (active) in assay [10]; -0.028 with volasertib; -0.061 in [11]; 0.153 in assay [12]; -0.013 in assay [13]. The log2 fold change with saracatinib is 0.063; with sotrastaurin, -0.006.

With SLC16A1 (UniProt P53985), the log2 fold change is -0.023 with ibrutinib; 0.002 in assay [1]; 0.015 with ralimetinib; 0.015 in [2]; 0.003 in assay [3]; -0.039 in assay [4]. In addition, the log2 fold change in assay [5] is -0.03; in assay [6] it was 0.042; in [7], 0; in assay [8], -0.006; with vemurafenib it was 0.026; in assay [9], -0.015. Moreover, the log2 fold change in the assay with barasertib was -0.051; in [10], 0.07; with volasertib it was 0.043; in assay [11], -0.034; in assay [12], -0.419 (active); in assay [13] it was 0.256 (active). Besides, the log2 fold change with saracatinib is -0.003; with sotrastaurin it was 0.02.

The record behind these values is the supplement of paper PMC10849652.
